From PubChem BioAssay (NCI)
“And” between values parts separate entries of the source, which are not always exact repeats. Identical values can stand only once. This is part of a sample that, as a whole, favours compounds with a hit. Of some 79,000 tested, about 15% had one in any assay. A structure can be active in one record and inactive in another. The source made the active and inactive calls. Rule as the data show it: active = growth inhibition above about 70%; inactive = the rest.

Tests used:
[1] = NCI Yeast Anticancer Drug Screen. Data for the wt2 strain (AID 169); conditions: S. cerevisiae wt2 strain growth inhibition, stronger effect = higher value
Summary of the method: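 This strain belongs to a panel of yeast strains with defined genetic alterations in DNA damage repair or cell cycle control. Compounds are applied, and growth inhibition is measured against vehicle-treated cultures.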

[2] = NCI Yeast Anticancer Drug Screen. Data for the sgs1 strain (AID 173);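 also: 0% = growth of vehicle-only control cultures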; conditions: S. cerevisiae sgs1 mutant, stronger effect = higher value
Summary of the method: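 Growth of a yeast strain bearing a defined genetic alteration is measured after compound treatment. Inhibition is expressed relative to vehicle-only controls.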

[3] = NCI Yeast Anticancer Drug Screen. Data for the mlh1 rad18 strain (AID 175); conditions: S. cerevisiae mlh1 rad18 strain growth inhibition, stronger effect = higher value
Summary of the method: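 Read-out is yeast growth inhibition, calculated against vehicle-only controls. The compound was applied to a strain engineered with DNA damage repair alterations.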

[4] = NCI Yeast Anticancer Drug Screen. Data for the rad18 strain (AID 177); conditions: S. cerevisiae rad18 mutant growth inhibition, stronger effect = higher value
Summary of the method: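 Growth of the mutant yeast strain after compound exposure, normalised to vehicle-only cultures.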

[5] = NCI Yeast Anticancer Drug Screen. Data for the rad52 strain (AID 147);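 also: 0% = growth of vehicle-treated control cultures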; conditions: S. cerevisiae rad52 mutant growth inhibition, stronger effect = higher value
Summary of the method: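 Compounds are applied to a genetically defined yeast strain lacking normal DNA damage repair, and inhibition of growth is expressed relative to cultures given vehicle only.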

[6] = NCI Yeast Anticancer Drug Screen. Data for the wt1 strain (AID 149);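 also: 0% = growth of vehicle-treated wt1 cultures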; conditions: S. cerevisiae wt1 strain (SPY 50644) growth inhibition, stronger effect = higher value
Summary of the method: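 Each compound is tested on wt1 yeast and the loss of growth versus vehicle gives the inhibition value.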

[7] = NCI Yeast Anticancer Drug Screen. Data for the rad50EPP+ strain (AID 151);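 also: 0% = growth of vehicle-treated control cultures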; conditions: S. cerevisiae rad50 mutant strain, stronger effect = higher value
Summary of the method: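 Compounds were applied to the rad50EPP+ yeast strain, which bears a defined DNA repair alteration, and growth inhibition was determined relative to vehicle-treated cultures.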

[8] = NCI Yeast Anticancer Drug Screen. Data for the mgt1 strain (AID 153); conditions: S. cerevisiae mgt1 mutant growth inhibition, stronger effect = higher value
Summary of the method: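 Strain: mgt1 yeast, one of a set carrying defined DNA damage repair or cell cycle control alterations. Compound-treated growth compared with vehicle.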

[9] = NCI Yeast Anticancer Drug Screen. Data for the rad50 strain (AID 155);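 also: 0% = growth of vehicle-only cultures of the same strain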; conditions: S. cerevisiae rad50 strain growth inhibition, stronger effect = higher value
Summary of the method: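 Vehicle-treated cultures provide the reference for the growth inhibition reported for compound-exposed, repair-deficient yeast.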

[10] = NCI Yeast Anticancer Drug Screen. Data for the mec2-1 strain (AID 157); conditions: S. cerevisiae mec2-1 strain, stronger effect = higher value
Summary of the method: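 Strain: mec2-1 (DNA repair/cell cycle alteration). Compound exposure, then growth measured; inhibition expressed relative to vehicle.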

[11] = NCI Yeast Anticancer Drug Screen. Data for the rad14 strain (AID 159);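 also: 0% = growth of vehicle-treated control cultures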; conditions: S. cerevisiae rad14 strain growth inhibition, stronger effect = higher value
Summary of the method: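 Inhibition of growth is reported for a repair-deficient yeast mutant following compound treatment, calculated relative to cultures that received vehicle.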

[12] = NCI Yeast Anticancer Drug Screen. Data for the sgs1 mgt1 strain (AID 161);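 also: 0% = growth of cultures given vehicle only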; conditions: S. cerevisiae sgs1 mgt1 strain, stronger effect = higher value
Summary of the method: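 Test agents were incubated with a DNA-repair-mutant yeast strain. Growth was then read and compared against vehicle-treated controls.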

[13] = NCI Yeast Anticancer Drug Screen. Data for the CLN2oe strain (AID 163);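 also: 0% = growth of vehicle-only control cultures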; conditions: S. cerevisiae CLN2oe strain, stronger effect = higher value
Summary of the method: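 Growth of a genetically modified yeast strain is measured after compound exposure and compared with cultures given vehicle alone.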

[14] = NCI Yeast Anticancer Drug Screen. Data for the cln2 rad14 strain (AID 165);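 also: 0% = growth equal to vehicle treated cultures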; conditions: S. cerevisiae cln2 rad14 strain, stronger effect = higher value
Summary of the method: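 Compounds are applied to the cln2 rad14 yeast strain, and growth is then compared with that of vehicle-treated cultures to give inhibition.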

[15] = NCI Yeast Anticancer Drug Screen. Data for the bub3 strain (AID 167); conditions: S. cerevisiae bub3 mutant strain, stronger effect = higher value
Summary of the method: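 Mutant yeast screening strain plus compound; vehicle-treated cultures serve as the 0% inhibition reference.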

[16] = NCI Yeast Anticancer Drug Screen. Data for the mlh1 strain (AID 171);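 also: 0% = growth of vehicle-treated control cultures of the same strain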; conditions: S. cerevisiae mlh1 strain growth inhibition, stronger effect = higher value
Summary of the method: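 Growth of the mutant yeast strain after compound exposure, expressed as inhibition relative to vehicle-only controls.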

[17] = at 5.0 µM (retest, dose inferred, filed as 0.5)
[18] = at 50.0 µM (retest, dose inferred, filed as 5.0)

Measured: growth inhibition

COc1ccc(/C=C/C(=O)c2ccccc2)cc1OC
17.4% (inactive) and 76.2% (active): [3]; at 50.0 µM
active: [1]; at 100.0 µM 95% | [2]; at 100.0 µM 96% | [3]; [18] 79% | [4]; at 33.0 µM 72% | [4]; at 100.0 µM 95%
inactive: [1]; at 1.2 µM -30% | [1]; at 3.7 µM -33% | [1]; at 11.0 µM -34% | [1]; at 33.0 µM 38% | [2]; at 1.2 µM -11% | [2]; at 3.7 µM -2% | [2]; at 11.0 µM 5% | [2]; at 33.0 µM 51% | [3]; [17] 3% | [4]; at 1.2 µM -12% | [4]; at 3.7 µM -20% | [4]; at 11.0 µM -8%

CNC(=O)OCc1c(COC(=O)NC)c(-c2ccc(Cl)cc2)n2c1CCC2
inactive: [5]; at 1.2 µM -19% | [5]; at 3.7 µM -31% | [5]; at 11.0 µM -28% | [5]; at 33.0 µM -22% | [5]; at 100.0 µM 69% | [6]; at 1.2 µM -37% | [6]; at 3.7 µM -31% | [6]; at 11.0 µM -43% | [6]; at 33.0 µM -47% | [7]; at 1.2 µM -21% | [7]; at 3.7 µM -23% | [7]; at 11.0 µM -16% | [7]; at 33.0 µM -25% | [7]; at 100.0 µM -26% | [8]; at 1.2 µM -47% | [8]; at 3.7 µM -55% | [8]; at 11.0 µM -49% | [8]; at 33.0 µM -17% | [9]; at 1.2 µM -34% | [9]; at 3.7 µM -42% | [9]; [17] 21% | [9]; at 11.0 µM -40% | [9]; at 33.0 µM -30% | [9]; [18] 11% | [9]; at 50.0 µM 56.3% | [10]; at 1.2 µM -55% | [10]; at 3.7 µM -41% | [10]; [17] 0% | [10]; at 11.0 µM -37% | [10]; at 33.0 µM -36% | [10]; [18] 6% | [10]; at 50.0 µM 44.7% | [11]; at 1.2 µM -34% | [11]; at 3.7 µM -31% | [11]; at 11.0 µM -39% | [11]; at 33.0 µM 2% | [12]; [17] 33% | [12]; [18] 69% | [12]; at 50.0 µM 57.5% | [13]; at 1.2 µM -21% | [13]; at 3.7 µM -1% | [13]; at 11.0 µM -9% | [13]; at 33.0 µM -6% | [14]; [17] 30% | [14]; [18] 38% | [15]; at 1.2 µM -53% | [15]; at 3.7 µM -69% | [15]; [17] 36% | [15]; at 11.0 µM -55% | [15]; at 33.0 µM -17% | [15]; [18] 33% | [15]; at 50.0 µM 23% | [1]; at 1.2 µM -31% | [1]; at 3.7 µM -11% | [1]; at 11.0 µM -26% | [1]; at 33.0 µM -10% | [16]; at 1.2 µM -61% | [16]; at 3.7 µM -93% | [16]; at 11.0 µM -67% | [16]; at 33.0 µM 10% | [3]; [17] 4% | [3]; [18] 5% | [4]; at 1.2 µM -28% | [4]; at 3.7 µM -30% | [4]; at 11.0 µM -53% | [4]; at 33.0 µM -42%
active: [6]; at 100.0 µM 84% | [8]; at 100.0 µM 98% | [9]; at 100.0 µM 97% | [10]; at 100.0 µM 87% | [11]; at 100.0 µM 98% | [13]; at 100.0 µM 94% | [14]; at 50.0 µM 84% | [15]; at 100.0 µM 94% | [1]; at 100.0 µM 97% | [16]; at 100.0 µM 98% | [3]; at 50.0 µM 74.3% | [4]; at 100.0 µM 97%

CN(C)CCOC1(Cc2ccc(Cl)cc2Cl)CCC(C(C)(C)C)CC1 (stereo unspecified)
inactive: [5]; at 1.2 µM 1% and -3% | [5]; at 3.7 µM 1% and 0% | [6]; at 1.2 µM 0% and -4% | [6]; at 3.7 µM -4% and -6% | [7]; at 1.2 µM -9% and -10% | [7]; at 3.7 µM -50% and -53% | [8]; at 1.2 µM 0% and -3% | [8]; at 3.7 µM 14% and 19% | [9]; at 1.2 µM 1% and -4% | [9]; at 3.7 µM 3% | [9]; [17] 48% and 22% | [10]; at 1.2 µM -5% and -2% | [10]; at 3.7 µM -4% and 5% | [10]; [17] 49% and 21% | [11]; at 1.2 µM -3% and -1% | [11]; at 3.7 µM 11% and 18% | [12]; [17] 64% and 58% | [13]; at 1.2 µM -9% and -8% | [13]; at 3.7 µM -8% | [14]; [17] 40% and 16% | [15]; at 1.2 µM -8% and -3% | [15]; at 3.7 µM 0% and -2% | [15]; [17] 8% and 15% | [1]; at 1.2 µM -1% and -3% | [1]; at 3.7 µM 3% and 8% | [16]; at 1.2 µM 0% and -1% | [16]; at 3.7 µM 6% and 14% | [4]; at 1.2 µM 0% and -4% | [4]; at 3.7 µM 0% and -2%
active: [5]; at 11.0 µM 99% and 98% | [5]; at 33.0 µM 99% | [5]; at 100.0 µM 99% and 97% | [6]; at 11.0 µM 98% and 86% | [6]; at 33.0 µM 99% | [6]; at 100.0 µM 100% and 99% | [7]; at 11.0 µM 91% and 94% | [7]; at 33.0 µM 98% and 92% | [7]; at 100.0 µM 99% | [8]; at 11.0 µM 99% | [8]; at 33.0 µM 100% and 99% | [8]; at 100.0 µM 100% and 99% | [9]; at 11.0 µM 99% | [9]; at 33.0 µM 99% | [9]; [18] 100% | [9]; at 50.0 µM 98.8% and 99.2% | [9]; at 100.0 µM 99% | [10]; at 11.0 µM 99% | [10]; at 33.0 µM 100% and 99% | [10]; [18] 100% | [10]; at 50.0 µM 99.5% | [10]; at 100.0 µM 100% and 99% | [11]; at 11.0 µM 99% | [11]; at 33.0 µM 99% | [11]; at 100.0 µM 100% and 99% | [12]; [18] 100% | [12]; at 50.0 µM 99.5% and 99.7% | [13]; at 11.0 µM 99% and 81% | [13]; at 33.0 µM 98% | [13]; at 100.0 µM 97% and 99% | [14]; [18] 100% | [14]; at 50.0 µM 99.1% and 97.9% | [15]; at 11.0 µM 99% and 98% | [15]; at 33.0 µM 99% and 98% | [15]; [18] 100% | [15]; at 50.0 µM 99.2% and 95.8% | [15]; at 100.0 µM 99% | [1]; at 11.0 µM 99% | [1]; at 33.0 µM 100% and 99% | [1]; at 100.0 µM 100% | [16]; at 11.0 µM 99% | [16]; at 33.0 µM 100% and 99% | [16]; at 100.0 µM 100% and 99% | [4]; at 11.0 µM 99% and 98% | [4]; at 33.0 µM 99% | [4]; at 100.0 µM 99%
